Measurements: PubChem BioAssay AID624330 (Southern Research Specialized Biocontainment Screening …, 2012)
Out of some 340,000 compounds screened, about 2,100 (0.62%) were called active.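 Rule for the calls: active = first-screen hits whose inhibition reached a set limit at any dose in the follow-up dose series; inconclusive = inhibition above the set first-screen limit but never retested; inactive = the rest.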 A selection follows. Measured potencies and affinities stand elsewhere.

Each compound was assayed against Rac GTPase-activating protein 1 (Homo sapiens) (UniProt Q9H0H5) (assay: blockers of MgcRacGAP-driven Rac1 GTP hydrolysis – biochemical, ADP Hunter fluorescence, primary and confirmatory, confirmation (AID 624330;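 note: fluorescence reports GDP produced by GAP-driven GTP hydrolysis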)). Details: MgcRacGAP-stimulated Rac1 GTP hydrolysis, at 30 µM, active compounds read high, GST-tagged Rac1 F28L mutant substrate.
Sequence of Rac GTPase-activating protein 1 (Homo sapiens) (Q9H0H5 whole entry, looked up): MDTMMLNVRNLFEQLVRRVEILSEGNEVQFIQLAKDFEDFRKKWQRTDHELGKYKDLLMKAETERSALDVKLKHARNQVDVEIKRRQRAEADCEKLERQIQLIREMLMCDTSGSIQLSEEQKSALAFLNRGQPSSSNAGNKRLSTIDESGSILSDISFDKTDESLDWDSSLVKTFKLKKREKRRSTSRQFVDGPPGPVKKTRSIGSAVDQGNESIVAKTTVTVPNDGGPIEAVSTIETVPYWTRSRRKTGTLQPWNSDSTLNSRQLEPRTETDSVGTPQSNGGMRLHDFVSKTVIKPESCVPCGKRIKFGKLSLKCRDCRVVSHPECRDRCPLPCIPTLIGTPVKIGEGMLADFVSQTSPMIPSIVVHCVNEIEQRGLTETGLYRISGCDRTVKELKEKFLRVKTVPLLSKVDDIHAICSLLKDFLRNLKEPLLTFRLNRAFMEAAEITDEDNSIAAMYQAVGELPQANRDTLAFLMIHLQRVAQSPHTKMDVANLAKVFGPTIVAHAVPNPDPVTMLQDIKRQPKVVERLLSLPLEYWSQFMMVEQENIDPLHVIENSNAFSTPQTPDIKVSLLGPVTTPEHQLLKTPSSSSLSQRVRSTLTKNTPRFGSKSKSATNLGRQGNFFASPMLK

inhibition, inactive:
CCN1C(=O)[C@H]2[C@@H](c3ccc(-c4ccc(F)cc4)c(OC)c3)N[C@@](Cc3ccccc3)(C(=O)OC)[C@H]2C1=O 0.02%
OC(CN1CCN(C(c2ccccc2)c2ccccc2)CC1)c1ccccc1 (configuration not stated) 8.44%
O=C(NCc1cccc(Cl)c1)C1CCC(=O)N(CCCN2CCCC2=O)C1 (configuration not stated) 10.9%
CN(C(=O)c1cccc(C#CC(C)(C)O)c1)C1CCCN(Cc2ccccc2F)C1 (configuration not stated) -6.83%
COc1ccc(N2CCN(C(=O)CSc3ccccc3)CC2)cc1 17.2%
O=C(CSc1ccccc1)N1CCN(c2ccccc2)CC1 10.2%
Cc1cnc(CNC(=O)c2ccc3oc(C(C)C)nc3c2)[nH]1 -0.66%
Cc1cc(Cl)cc(Br)c1OCCCCn1cncn1 15.5%
Cc1cc(Cl)c(OCCCn2cncn2)c(Br)c1 13.1%
O=c1c2ccccc2nnn1-c1ccccc1[N+](=O)[O-] 10.5%
COc1cc(C(=S)N2CCCC2)ccc1O 24.9%
COc1cc(C(=S)N2CCCCC2)ccc1O 13.6%
O=C(OCc1ccccc1)N1CCC2CC1c1cc(N3CCNCC3)ccc12 (configuration not stated) 10.7%
Cn1c(=O)[nH]c(=O)c2c1nc(N1CCCCCC1)n2Cc1cccc2ccccc12 12.6%
CC(=O)NC(Cc1ccccc1)C(C)=O (configuration not stated) 8.26%
CCOC(=O)C(Cc1ccccc1)NC(C)=O (configuration not stated) -0.49%
COc1cc(CCC(=O)Nc2nnc(-c3cccnc3)s2)cc(OC)c1OC 9%
Clc1cc(NCc2cccs2)ccc1N1CCOCC1 14.1%
COc1ccccc1CNc1ccc(N2CCOCC2)c(C(=O)O)c1 11.4%
O=C(O)c1cc(NCc2cccs2)ccc1N1CCOCC1 8.2%
CCOC(=O)c1cc(NC(=O)c2cccs2)ccc1N1CCOCC1 10.9%
COC(=O)c1cc(NCc2c(F)cccc2Cl)ccc1N1CCOCC1 23.3%
COC(=O)c1cc(NC(=O)c2cccs2)ccc1N1CCOCC1 8.25%
CC(C)[C@H](NC(=O)c1ccccc1)C(=O)OCC(=O)N1CC2(C)CC1CC(C)(C)C2 (some centres not stated) -5.69%
Cc1ccc(S(=O)(=O)N2CCN(c3nc(CN4CCCC4)nc4sc(C)c(C)c34)CC2)cc1 6.41%
CC(C)OC(=O)CSc1nnc(-c2ccc(Cl)cc2Cl)o1 9.06%
O=C1OCCC1=COCCCCCOC=C1CCOC1=O 3.03%
N#Cc1ccccc1NC(=O)CSc1n[nH]c(=O)n1C1CC1 -2.21%
COc1ccccc1CN1CCNC(=O)C1CC(=O)NCCc1cnccn1 (configuration not stated) 4.17%
COc1ccccc1/C=N/NC(=O)C(C)Cn1cnc2ccccc21 (configuration not stated) 2.07%
COc1cc(C(=O)NC(c2ccccc2)c2ccccc2)cc(OC)c1C 2.28%
COc1cc(NC(c2ccccc2)c2ccccc2)cc(OC)c1OC 11%
O=C(OCC(=O)N1CCN(S(=O)(=O)c2ccc(Cl)cc2)CC1)c1cccc(OC(F)F)c1 5.16%
O=C(c1ccc(O)c(Br)c1)c1cc(Br)ccc1O 4.27%
O=C(CCNC(=O)c1ccco1)Nc1ccccc1OC(F)F 5.22%
CCCC1=Nc2cc(C(=O)NCCCN3CCOCC3)ccc2Sc2ccccc21 10.2%
CC(Nc1ccc(Cl)cc1)c1cc(Cl)ccc1O (configuration not stated) 7.06%
CCOc1ccc(NC(C)c2cc(Cl)ccc2O)cc1 (configuration not stated) 15.5%
COC(=O)c1ccc(Nc2nc(-c3ccncc3)nc3ccccc23)cc1 4.52%
CCN1CCN(C(=O)C2CCN(C(=O)c3cc4sccc4n3CC)CC2)CC1 9.89%
CN1CCC(N2CCN(c3cccc(C(F)(F)F)c3)CC2)CC1 5.09%
FC(F)(F)c1cccc(N2Cc3ccccc3C2)c1 11.1%
FC(F)(F)c1cccc(CN2CCCCCC2)c1 26.2%
Oc1ccc(N=Nc2cccc(C(F)(F)F)c2)cc1C=Nc1ccc(N2CCOCC2)cc1 9.72%
O=C(N/N=C/c1ccccc1O)c1cccc(C(F)(F)F)c1 -1.42%
O=C(C1CCC1)N1CCN(c2cccc(C(F)(F)F)c2)CC1 0.34%
O=C(C1=C(O)C(=O)N(CCN2CCOCC2)C1c1ccccn1)c1cccs1 (configuration not stated) 8.66%
COc1cc2c(cc1NC(=O)c1ccc(C)c([N+](=O)[O-])c1)oc1ccccc12 8.23%
CN(C)S(=O)(=O)c1ccc(C(=O)Nc2cccc(C(=O)O)c2)cc1 -1.04%
CCN(CC(=O)N1CCCCC1)S(=O)(=O)c1ccccc1 5.64%
CCOC(=O)C1CCN(C(=O)c2cccc(S(=O)(=O)N3CCc4ccccc43)c2)CC1 3.11%
CCCCNC(=O)C(CC)Sc1nc2sc(C(=O)OC)c(C)c2c(=O)n1N (configuration not stated) 9.24%
CCCCOC(=O)c1nc(Cl)c(Cl)c(N)c1Cl -9.26%
O=C1C=C(Nc2ccc(Cl)cc2)CC(c2ccco2)C1 (configuration not stated) 5.91%
O=C1C=C(Nc2cccc(O)c2)CC(c2ccco2)C1 (configuration not stated) 9.63%
O=C(O)c1ccc(N=Nc2c(O)[nH]c3ccccc23)cc1 5.98%
Oc1[nH]c2ccccc2c1N=Nc1ccc(F)cc1 4.29%
CCN1CCN(C(=O)NC2CCCCC2)CC1 30.1%
CCN1CCN(S(=O)(=O)c2ccc(S(=O)(=O)NCC3CCCO3)cc2)CC1 (configuration not stated) 1.86%
Cc1ccc[n+](CC(=O)c2ccc(Br)cc2)c1C -7.12%
Nc1ccccc1C=C1Cc2ccccc2C1=O 3.76%
O=C(NCc1ccco1)c1ccc(COc2ccc(Cl)cc2)cc1 -1.23%
CC(C)c1ccc(OCC(=O)NCc2ccco2)cc1 6.29%
Cc1noc(C)c1S(=O)(=O)Nc1ccc2c(c1)C(=O)N([C@H](C)CO)C[C@@H](C)[C@@H](CN(C)Cc1ccc3c(c1)OCO3)O2 1.37%
CC(=O)Nc1ccc(S(=O)(=O)N2CCC(N3CCCC3)CC2)cc1 18.2%
Cc1ncc([N+](=O)[O-])n1Cc1cccc2ccccc12 5.41%
CCCNC(=O)NC(=O)COC(=O)CNS(=O)(=O)/C=C/c1ccccc1 6.44%
COc1ccc(Cn2c(=O)sc3ccccc3c2=O)cc1 3.77%
Cn1sc2ccccc2c1=O 18%
Cc1ccc(Cn2c(=O)sc3ccccc3c2=O)cc1 5.22%
O=C(O)c1cn(-c2ccc(F)cc2)c(=O)c2ccccc12 8.79%
COc1ccc(-n2c(=O)c3ccccc3c3ccccc3c2=O)cc1 11.5%
O=C(c1sc2ccccc2c1Cl)N1CCN(c2ccc(F)cc2)CC1 3.37%
O=c1c2ccccc2sn1-c1ccc(S(=O)(=O)N2CCCC2)cc1 21.2%
O=c1sc2ccccc2c(=O)n1Cc1ccccc1F 7.23%
COc1ccc(NC(=O)COC(C)=O)cc1Cl 3.23%
CCOc1ccc(S(=O)(=O)NCCC(=O)NCC(c2cccs2)N(C)C)cc1 (configuration not stated) 8.66%
C#CCNc1cc(C)nc2ncnn12 1.75%
CC(C)CNC(=S)N(CCO)Cc1cc2cc3c(cc2[nH]c1=O)OCO3 14.8%
CC(=C1SC(=S)NC1=O)c1ccccc1 -4.42%
O=C(/C=N/NC(=O)c1ccc(Cl)cc1Cl)c1ccccc1 15%
COc1ccccc1-n1c(SCC(=O)NC2CCCCC2)nc2c(c1=O)SCC2 12.8%
COc1ccc(C(=O)Nc2ccccc2NC(=O)c2ccco2)cc1OC 11%
C/C(=C\C(=O)c1ccc(F)cc1)Nc1ccc(N2CCOCC2)cc1 15.3%
CCCCNC(=S)Nc1ccc(Cl)cc1 8.23%
O=C(NCCNC(=O)Nc1ccc(Cl)cc1)Nc1ccc(Cl)cc1 0.54%
CCOc1ccccc1CNC(=O)C1CCN(c2nn3c(=O)cc(C)nc3s2)CC1 10.9%
O=[N+]([O-])c1ccc(-n2nnnc2CN2CCOCC2)cc1 8.87%
C/C(=N\O)c1ccc2c3ccccc3n(C)c2c1 11%
COc1ccc2c(c1)c1ccccc1n2C -2.65%
Cc1cc(N2CCOCC2)nc(SCc2c(Cl)cccc2Cl)n1 8.06%
Clc1ccc(CN2CCC(Cc3ccccc3)CC2)cc1 14.2%
O=C(O)C1CCN(Cc2ccccn2)CC1 4.54%
O=c1ccn([C@H]2C[C@H](O)[C@@H](CO)O2)c(=O)[nH]1 1.01%
CN(CC(=O)NCC(=O)Nc1ccc(F)cc1)C1CCS(=O)(=O)C1 (configuration not stated) 3.81%
COc1ccc2c(c1)C(c1ccccc1)=NNC(c1ccco1)=N2 2.48%
Cc1ccc(N2C(S)=C(C#N)C(=O)NC2c2ccco2)cc1 (configuration not stated) 49.9%
COc1ccc(N2C(S)=C(C#N)C(=O)NC2c2ccco2)cc1 (configuration not stated) 38.5%
COc1ccc(C2NC(=O)C(C#N)=C(S)N2c2ccccc2)cc1OC (configuration not stated) 42.4%
N#CC1=C(S)N(c2ccccc2)C(c2ccc(-c3ccc(Cl)c(Cl)c3)o2)NC1=O (configuration not stated) 24.7%
N#CC1=C(S)N(c2ccccc2)C(c2ccco2)NC1=O (configuration not stated) 1.78%
N#CC1=C(S)N(c2ccccc2)C(c2ccc(-c3cc(Cl)ccc3Cl)o2)NC1=O (configuration not stated) 19.7%
